PubChem BioAssay (NCI)
The panel holds about 79,000 compounds, 15% with a hit somewhere; the sample as a whole holds those more often. Unmarked numbers belong to inactive results. Active and inactive are the calls of the source. Cut-off read from the data, not from the text of the source: active = growth inhibition above about 70%; inactive = the rest.

Test: NCI Yeast Anticancer Drug Screen. Data for the cln2 rad14 strain (AID 165);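 note: 0% = growth equal to vehicle treated cultures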
Settings: S. cerevisiae cln2 rad14 strain, active compounds read high
Method: Growth inhibition of yeast strains with defined genetic alterations is measured as a screen for potential anti-cancer activity. Selected strains with alterations in DNA damage repair or cell cycle control were exposed to compounds and growth inhibition was measured relative to vehicle treated controls. The strain used in this assay is cln2 rad14

[1] = at 5.0 µM (retest, dose inferred, filed as 0.5)
[2] = at 50.0 µM (retest, dose inferred, filed as 5.0)

| Compound | growth inhibition [1] [%] | growth inhibition [2] | growth inhibition (at 50.0 µM) |
| --- | --- | --- | --- |
| CCCCCCCCCCCCCCN | 24 | 99% (active) | 88.2% (active) |
| O=C1NC(c2cccc(OCc3ccccc3)c2)Nc2ccccc21 (configuration not stated) | 35 | 38% | 32.5% |
| Cc1c(Cl)c(C)c(Cl)c(O)c1Cl | 32 | 100% (active) | 93% (active) |
| S=C1N(c2ccc(Cl)cc2)C2=C(N=Nc3ccccc3)C(=Nc3ccccc3S2)N1c1ccccn1 | 13 | 99% (active) | 98.5% (active) |
| CC1=COC2=C(C)C(=O)C(=O)c3c(C)ccc1c32 | 16 | 32% | 77.8% (active) |
| Cc1ccc(Nc2n[nH]c(=S)s2)c(C)c1 | 24 | 49% | 48.1% |
| CC1(C)OC(=O)C(=Cc2ccc([N+](=O)[O-])s2)C(=O)O1 | 47 | 81% (active) | 30.8% |
| CCCCS/C(=C(/C#N)C(N)=O)c1cc2c([nH]1)CCCC2 | 8 | 24% | 54.2% |
| Nc1ccc(N=Nc2ccc(-c3ccc(O)cc3)cc2)c2ccc(S(=O)(=O)O)cc12 | 45 | 13% | 47.1% |
| CC1(C)CC(=O)C(C(=O)Nc2cccs2)=C(O)C1 | 23 | 37% | 89.4% (active) |
| CC(C)OP(=O)(OC(C)C)/C(Cl)=N/Nc1ccc([N+](=O)[O-])cc1 | 28 | 80% (active) | 89.2% (active) |
| CCCCCCCCNCCCCCCCC | 65 | 100% (active) | 99.1% (active) |
| CC1(C)CC(=O)C(/C=N/c2nc(-c3ccc(Br)cc3)cs2)=C(O)C1 | 65 | 97% (active) | 98.3% (active) |
| CCOC(=O)/C(=C\c1cccc(C)c1)C(C)=O | 5 | 88% (active) | 87.5% (active) |
